Data: PubChem BioAssay (Tox21)
Results filed as inconclusive are left out. The source made the active and inactive calls. Unless noted, calls follow the shape of the dose curve; as a rule, active = well fitted curve in the direction sought with a large enough effect in the repeat runs; inconclusive = weak or mixed curves; inactive = no such curve, though single readings can be large; an effect the other way counts as inactive or inconclusive.

Tests used:
[1] = qHTS assay to identify small molecule antagonists of the estrogen related receptor (ERR) signaling pathway from Tox21 library - cell viability counter screen (AID 1224834); also: nearly all actives have a fitted effect of over 30% in size
How it was run: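 Cytotoxicity of test substances is gauged in the same ERR cells used for the antagonist screen, after 17.5 h of compound treatment at 37 C, by CellTiter-Fluor fluorescence measured after 30 min.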

[2] = qHTS assay to identify small molecule agonists of the constitutive androstane receptor (CAR) signaling pathway - cell viability counter screen (AID 1224836); also: nearly all actives have a fitted effect of over 45% in size
How it was run: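 23 h treatment, 37 C, 5% CO2. Cell line: HepG2 stably expressing hCAR with a CYP2B6-2.2kb construct. Co-treatment: PK11195, 0.75 uM final. Read-out: CellTiter-Fluor fluorescence intensity.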

[3] = qHTS assay to identify small molecule antagonists of the constitutive androstane receptor (CAR) signaling pathway - cell viability counter screen (AID 1224837); also: nearly all actives have a fitted effect of over 45% in size
How it was run: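 Multiplexed cytotoxicity read-out for the CAR antagonist screen: double-stable HepG2-CYP2B6-hCAR cells co-treated with 50 nM CITCO (final) and compound over 15 concentrations, incubated 23 hr, then assessed by CellTiter-Fluor fluorescence.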

[4] = molecular target: Nuclear receptor subfamily 1 group I member 3 (Homo sapiens) (UniProt Q14994); assay: qHTS assay to identify small molecule antagonists of the constitutive androstane receptor (CAR) signaling pathway (AID 1224838); also: nearly all actives have a fitted effect of over 40% in size
Nuclear receptor subfamily 1 group I member 3 (Homo sapiens), sequence (Q14994 whole entry, looked up): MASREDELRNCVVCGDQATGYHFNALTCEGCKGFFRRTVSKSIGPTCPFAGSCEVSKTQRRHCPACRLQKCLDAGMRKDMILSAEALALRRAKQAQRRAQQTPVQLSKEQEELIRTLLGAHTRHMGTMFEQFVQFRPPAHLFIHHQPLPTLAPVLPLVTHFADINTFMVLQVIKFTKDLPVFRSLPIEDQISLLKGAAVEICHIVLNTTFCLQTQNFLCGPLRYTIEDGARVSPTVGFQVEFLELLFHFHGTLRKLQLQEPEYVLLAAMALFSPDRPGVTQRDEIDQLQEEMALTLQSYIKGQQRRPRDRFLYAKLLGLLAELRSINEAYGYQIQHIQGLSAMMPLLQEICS
How it was run: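 Compounds were titrated across 15 concentrations onto HepG2 cells double-stably expressing hCAR and a CYP2B6-2.2kb reporter, together with 50 nM CITCO (final). After 24 h at 37 C, luciferase activity was measured by luminescence.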

[5] = molecular target: Nuclear receptor subfamily 1 group I member 3 (Homo sapiens) (UniProt Q14994); assay: qHTS assay to identify small molecule agonists of the constitutive androstane receptor (CAR) signaling pathway (AID 1224839);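 also: HepG2 cells stably carrying human CAR and a CYP2B6 luciferase reporter; nearly all actives have a fitted effect of over 15% in size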
How it was run: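 Compounds tested at 15 concentrations on HepG2 cells stably harbouring hCAR and CYP2B6-2.2kb reporter constructs, co-treated with PK11195 (0.75 uM final), 24 h at 37 C; luminescent reporter signal quantified.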

[6] = qHTS assay to identify small molecule antagonists of the estrogen related receptor signaling pathway with the pleiotropic PPARgamma coactivator (PGC) from Tox21 10K library - cell viability counter screen (AID 1224840; active = well fitted cell-killing curve with a large enough effect in the repeat runs, not every such curve was filed as active; also: nearly all actives have a fitted effect of over 40% in size)
How it was run: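 Step one, plate 2,000 PGC/ERR cells per well; step two, incubate 6 h at 37 C/5% CO2; step three, pin-transfer compounds; step four, incubate 17.5 h; step five, add CellTiter-Fluor and read fluorescence after 30 min.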

[7] = qHTS assay to identify small molecule antagonists of the estrogen related receptor signaling pathway with the pleiotropic PPARgamma coactivator (PGC) from Tox21 10K library (AID 1224841; call rule not given here; also: actives are mostly falling curves and most rising ones were filed inactive; nearly all actives have a fitted effect of over 50% in size)
How it was run: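 Antagonism in this quantitative HTS is taken from loss of luciferase signal in PGC/ERR cells. Cells (2,000/well) are treated with compounds in DMSO after a 6 h settling period and read by One-Glo luminescence after 18 h.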

[8] = qHTS assay to identify small molecule agonists of the estrogen related receptor signaling pathway with the pleiotropic PPARgamma coactivator (PGC) from Tox21 10K library (AID 1224842); also: nearly all actives have a fitted effect of over 15% in size
How it was run: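 PGC/ERR reporter cell line, 2,000 cells per well, incubated 6 h at 37 C before 23 nL compound in DMSO was added. After 18 h at 37 C, One-Glo luminescence read following 30 min at room temperature.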

[9] = qHTS assay to identify small molecule agonists of the hypoxia (HIF-1) signaling pathway - cell viability counter screen (AID 1224844; calls by dose curve; also: nearly all actives have a fitted effect of over 50% in size)
How it was run: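 Tox21 10K compounds were added to HRE-bla ME-180 cells (0.5% dialyzed FBS) and incubated 17 hrs at 37C; ATP-based CellTiter-Glo luminescence then reported cell viability in the same wells.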

[10] = qHTS assay to identify small molecule agonists of H2AX (AID 1224845; active = well fitted activation curve with a large enough effect in the signal ratio in the repeat runs, not every such curve was filed as active; the % refers to the signal ratio)
How it was run: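 Wild-type CHO-K1 cells, plated overnight, exposed 3hr at 37C to 15 concentrations (0.76% DMSO final). Lysed, then HTRF anti-pH2AX (S139) cryptate and anti-H2AX-d2 antibodies, 24 hr room temperature; 665/620 nm emission read.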

[11] = qHTS assay to identify small molecule agonists of the hypoxia (HIF-1) signaling pathway (AID 1224846; active = well fitted activation curve with a large enough effect in the signal ratio in the repeat runs, not every such curve was filed as active; the % refers to the signal ratio)
How it was run: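 Steps: seed ME-180 HRE-bla cells (2,000/well, 0.5% dialyzed FBS); incubate 5 hrs at 37C; pin-transfer compounds or DMSO; incubate 17 hrs; add LiveBLAzer B/G substrate CCF4-AM; measure reporter activation by FRET.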

[12] = qHTS assay to identify small molecule agonists of H2AX - cell viability counter screen (AID 1224847; calls by dose curve; also: top concentration of the series differs between compounds; nearly all actives have a fitted effect of over 30% in size)
How it was run: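 Compounds tested at 15 concentrations were incubated 3 hr at 37C with wild-type CHO-K1 cells; cellular ATP-based luminescence (CellTiter-Glo) indicated viability.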

[13] = qHTS assay to identify small molecule antagonists of the estrogen related receptor (ERR) signaling pathway from Tox21 library (AID 1224848); also: nearly all actives have a fitted effect of over 50% in size
How it was run: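 Luminescent reporter read-out (ONE-Glo) from NTP's ERR cell line after 18 h treatment at 37 C with DMSO-dissolved Tox21 compounds; cells pre-plated 6 h beforehand at 2,000 per well.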

[14] = qHTS assay to identify small molecule agonists of the estrogen related receptor (ERR) signaling pathway from Tox21 library (AID 1224849; calls by dose curve; also: nearly all actives have a fitted effect of over 15% in size); details: ERR reporter cell line, ONE-Glo luciferase, 18 h; at 92.4 µM (top of the series) unless noted
How it was run: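 Agonist signal is luciferase luminescence from an ERR reporter cell line treated 18 h at 37 C with DMSO-dissolved compounds, read 30 min after ONE-Glo addition at room temperature.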

[15] = qHTS RealTime-Glo MT Cell Viability Assay in HepG2 cells - 24 hour (AID 1224867); also: nearly all actives have a fitted effect of over 50% in size
How it was run: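 Viability was tracked continuously by NanoLuc luminescence from prosubstrate reduced by living HepG2 cells, at successive time points over 40 h of compound exposure. Cells with reagent were preincubated 5 h at 37 °C before compound addition.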

[16] = qHTS RealTime-Glo MT Cell Viability Assay in HEK293 cells - 32 hour (AID 1224868)
How it was run: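 Viability tracked continuously by luminescence as live cells reduce a prosubstrate for NanoLuc; HEK293 cells preincubated 5 h, compound-treated at 37 C, and read at 0, 8, 16, 24, 32 and 40 h.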

[17] = A CellTox Green Cytotoxicity Assay to monitor cytotoxicity in HEK293 cells - 0 hour (AID 1224869); also: nearly all actives have a fitted effect of over 50% in size
How it was run: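 Cytotoxicity was tracked continuously in HEK293 cells by a DNA-binding dye excluded from viable cells. Compounds were transferred in DMSO 5 h after seeding; fluorescence was recorded at intervals up to 40 h.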

[18] = molecular target: Thyrotropin receptor (Homo sapiens) (UniProt P16473); assay: qHTS assay to identify small molecule agonists of the thyroid stimulating hormone receptor (TSHR) signaling pathway (AID 1224843; calls by dose curve; also: nearly all actives have a fitted effect of over 45% in size)
Thyrotropin receptor (Homo sapiens), sequence (P16473 whole entry, looked up): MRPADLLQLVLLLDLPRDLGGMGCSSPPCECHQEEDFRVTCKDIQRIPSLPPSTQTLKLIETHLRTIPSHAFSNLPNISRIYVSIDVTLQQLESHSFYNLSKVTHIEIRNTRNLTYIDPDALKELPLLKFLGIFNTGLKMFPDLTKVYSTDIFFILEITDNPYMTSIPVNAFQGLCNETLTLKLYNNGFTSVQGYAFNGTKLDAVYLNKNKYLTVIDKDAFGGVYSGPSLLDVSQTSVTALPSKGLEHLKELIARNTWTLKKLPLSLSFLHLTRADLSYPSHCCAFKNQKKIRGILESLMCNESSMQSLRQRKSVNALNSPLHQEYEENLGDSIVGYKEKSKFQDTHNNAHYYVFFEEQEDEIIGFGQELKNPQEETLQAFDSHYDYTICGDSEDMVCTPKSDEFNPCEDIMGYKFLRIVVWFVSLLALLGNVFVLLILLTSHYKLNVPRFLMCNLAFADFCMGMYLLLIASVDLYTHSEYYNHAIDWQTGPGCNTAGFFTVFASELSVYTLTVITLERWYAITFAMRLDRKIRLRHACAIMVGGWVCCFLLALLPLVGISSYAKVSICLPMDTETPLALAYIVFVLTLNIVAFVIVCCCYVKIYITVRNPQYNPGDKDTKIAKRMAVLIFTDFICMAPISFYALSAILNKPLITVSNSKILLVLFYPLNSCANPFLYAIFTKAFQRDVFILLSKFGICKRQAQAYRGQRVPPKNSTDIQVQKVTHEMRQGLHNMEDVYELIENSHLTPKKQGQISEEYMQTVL
How it was run: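 Steps: seed 800 TSHR-HEK293 cells per well; add test compound and hold 30 min at ambient temperature; dispense cAMP-d2 then anti-cAMP cryptate; incubate 1 h at ambient; measure fluorescence intensity.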

[19] = molecular target: Luciferin 4-monooxygenase (Photinus pyralis) (UniProt P08659); assay: qHTS assay to identify small molecule inhibitors of firefly luciferase (AID 1224835); also: nearly all actives have a fitted effect of over 25% in size
Luciferin 4-monooxygenase (Photinus pyralis), sequence (P08659 whole entry, looked up): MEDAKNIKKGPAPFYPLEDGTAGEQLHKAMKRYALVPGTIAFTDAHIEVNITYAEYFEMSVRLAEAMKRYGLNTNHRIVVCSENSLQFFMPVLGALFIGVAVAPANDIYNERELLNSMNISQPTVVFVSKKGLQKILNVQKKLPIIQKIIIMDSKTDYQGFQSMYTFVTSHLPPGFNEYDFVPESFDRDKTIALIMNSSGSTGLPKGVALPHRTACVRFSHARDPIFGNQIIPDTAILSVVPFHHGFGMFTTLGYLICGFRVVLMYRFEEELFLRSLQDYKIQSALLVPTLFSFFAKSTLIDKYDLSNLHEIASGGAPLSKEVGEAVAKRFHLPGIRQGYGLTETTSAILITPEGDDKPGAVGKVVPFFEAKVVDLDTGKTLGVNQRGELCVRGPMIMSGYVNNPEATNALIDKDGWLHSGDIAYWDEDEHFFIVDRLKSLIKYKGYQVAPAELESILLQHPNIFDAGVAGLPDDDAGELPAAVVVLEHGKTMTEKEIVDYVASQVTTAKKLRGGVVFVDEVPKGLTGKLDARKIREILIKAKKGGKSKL
How it was run: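 Biochemical qHTS: compounds run as interplate titrations against purified firefly enzyme, with D-luciferin and ATP each at its KM concentration. Light output recorded by CCD imaging.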
% is scaled to controls: 0 for no effect and ±100 for the full control effect.

Cc1ccc2cc(C)ccc2c1
inactive: Potency [1] | Potency [2] | Potency [3] | Potency [4] | Potency [5] | Potency [6] | Potency [7] | Potency [8] | Potency [9] | outcome [10] | outcome [11] | Potency [12] | Potency [13] | activity change, positive = activation [14] 0.0091% | Potency [15] | Potency [16] | outcome [17]

ClCCN1CCCC1
inactive: Potency [1] | Potency [2] | Potency [3] | Potency [4] | Potency [5] | Potency [6] | Potency [18] | Potency [9] | outcome [10] | outcome [11] | Potency [12] | Potency [15] | Potency [16] | outcome [17]

CCN1CCCC1CNC(=O)C(O)(c1ccccc1)c1ccccc1 (centres undefined)
inactive: Potency [1] | Potency [2] | Potency [3] | Potency [4] | Potency [5] | Potency [6] | Potency [18] | Potency [9] | outcome [10] | outcome [11] | Potency [12] | Potency [15] | outcome [17]

[P]#[In]
inactive: Potency [1] | Potency [2] | Potency [3] | Potency [4] | Potency [5] | Potency [6] | Potency [7] | Potency [8] | Potency [18] | Potency [9] | outcome [10] | Potency [13] | activity change, positive = activation [14] 3.59% | Potency [15] | Potency [16] | outcome [17]

NC(=O)OCCCc1ccccc1
inactive: Potency [1] | Potency [19] | Potency [3] | Potency [6] | Potency [18] | Potency [9] | outcome [10] | Potency [12] | Potency [15] | outcome [17]

O=C(NC(O)C(Cl)(Cl)Cl)NC(O)C(Cl)(Cl)Cl (centres undefined)
inactive: Potency [1] | Potency [19] | Potency [3] | Potency [6] | Potency [9] | outcome [10] | outcome [11] | Potency [12] | Potency [15] | Potency [16] | outcome [17]

CCN[C@H](C)Cc1cccc(C(F)(F)F)c1
inactive: Potency [1] | Potency [2] | Potency [3] | Potency [4] | Potency [5] | Potency [6] | Potency [18] | Potency [9] | outcome [10] | outcome [11] | Potency [12] | Potency [15] | Potency [16] | outcome [17]

Nc1c(Cl)c(F)nc(OCC(=O)O)c1Cl
inactive: Potency [1] | Potency [2] | Potency [3] | Potency [4] | Potency [5] | Potency [6] | Potency [7] | Potency [8] | Potency [18] | Potency [9] | outcome [10] | outcome [11] | Potency [12] | Potency [13] | activity change, positive = activation [14] 0.0677% | Potency [15] | Potency [16] | outcome [17]

COc1ccc(C=O)cc1O
inactive: Potency [1] | Potency [2] | Potency [3] | Potency [4] | Potency [5] | Potency [6] | Potency [8] | Potency [18] | Potency [9] | outcome [10] | outcome [11] | Potency [12] | Potency [13] | activity change, positive = activation [14] 2.88% | Potency [15] | outcome [17]
